Reference: PubChem BioAssay AID1347426 (Functional Genomics Laboratory (NCATS/FGL), 2020)
The whole screen tested about 31,000 sequences, of which about 1,400 (4.5%) were called active.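 Rule for the calls: active = median seed-adjusted z-score above 1 or below -1; inactive = the rest.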 Many of the other results were omitted from the sample, so actives are more common in it than they were.

Assay: Novel Modifiers of Survival Motor Neuron (SMN) Protein: Gene Identification via Genome-wide siRNA Screen;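 note: luminescence tracks full-length SMN protein made from the SMN2 reporter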
Details: HEK293T SMN2-luciferase reporter, siRNA knockdown, 72 h; actives lie on both sides
How it was run: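 Genome-wide siRNA screen (10418 genes, 3 siRNAs each, 1 pmol per well) by reverse transfection in HEK293T cells stably carrying an SMN2-luciferase reporter; luminescence after 72 hours, normalized to negative-control siRNA, log10-transformed, MAD-scored.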
In the case of GGGCAUGGGUUUUAAUCGATT against PYGO1, the median seed-adjusted z-score is reported as -1.23 (active).
For GAGUCCUAUUACCAGCUCATT against SRM, the median seed-adjusted z-score was 0 (inactive).
With ACAUGACCAUGGAAGCUGATT against HIPK4 the median seed-adjusted z-score was 0 (inactive).
In the case of GGGCUGCACCAAAGCCUAUTT against KLF14, the median seed-adjusted z-score is reported as 0.0241 (inactive).
In the case of CCAUAGUCUUCAUCUACGATT against GPR153, the median seed-adjusted z-score is reported as -1.08 (active).
For AAGGAGCAGUGGAUACUGATT against MST1, the median seed-adjusted z-score was -1.47 (active).
For AAAGAAUCAUUGUGAAAGATT against PARVA, the median seed-adjusted z-score was 0.0852 (inactive).
For GUAUGACCUAAAAACCGAATT against MTRR, the median seed-adjusted z-score was -0.381 (inactive).
For GAUAUAAAGUCAUGAAGAATT against USP30, the median seed-adjusted z-score was -0.646 (inactive).
In the case of GCAUCAUCUCAGCACCAGATT against SLC5A12, the median seed-adjusted z-score is reported as 0.279 (inactive).
With GGUACUUCGUGAUCCGCAUTT against NECAP2 the median seed-adjusted z-score was -0.539 (inactive).
In the case of GACGAAUCACUGCAGUUUATT against GOSR2, the median seed-adjusted z-score is reported as -1.25 (active).
For CUACACCUGUUUCAACAGATT against USPL1, the median seed-adjusted z-score was -1.87 (active).
For GCGCAGCCUUUAGAGGAUATT against UBE2J1, the median seed-adjusted z-score was -1.2 (active).
With CCACAAUAUCUCUAACAGATT against GUCY1A2 the median seed-adjusted z-score was -0.186 (inactive).
With CUCUAGUCGCGUCAAGUUUTT against NISCH the median seed-adjusted z-score was -0.0757 (inactive).
In the case of CACCUCUAAUCAUCGAUGATT against UAP1, the median seed-adjusted z-score is reported as 0.0411 (inactive).
For CGGCCGAAGUAGUAAAAGATT against ADA, the median seed-adjusted z-score was -0.242 (inactive).
In the case of CGGUCACAAUUUGCGCUGATT against ST8SIA3, the median seed-adjusted z-score is reported as -0.848 (inactive).
With GACUUAACCAAGAGACGUATT against THOC2 the median seed-adjusted z-score was -1.22 (active).
For GCGGCAAGGGUUUCAAGCATT against FIZ1, the median seed-adjusted z-score was 0.154 (inactive).
With GACCUUCCUAGUUUCCUGATT against GIPC1 the median seed-adjusted z-score was 0 (inactive).
With GUGUUAUAACAAUCGAAGATT against CAPSL the median seed-adjusted z-score was -0.168 (inactive).
In the case of GGAACAGGCUAUCAGAACATT against TTC8, the median seed-adjusted z-score is reported as 0 (inactive).
With CCCUCCAAAUAGCAAAUGUTT against PCOLCE2 the median seed-adjusted z-score was -1.15 (active).
In the case of GCUUUUGAACUAUUUGAUATT against CETN3, the median seed-adjusted z-score is reported as -0.0815 (inactive).
For CAUUUAGUGUACAUUCAAATT against ZNF665, the median seed-adjusted z-score was 1.13 (active).
For CCACGAGAUUUCACAAACATT against PRKD3, the median seed-adjusted z-score was -0.906 (inactive).
With GCCUCUACAUCUAGUGAUATT against JMJD1C the median seed-adjusted z-score was 0.0338 (inactive).
With CAAUGACUAUGAAUAAGUATT against SLC9A2 the median seed-adjusted z-score was -1.02 (active).
For CCGUGUCCAGGAACCUAUATT against LPHN3, the median seed-adjusted z-score was -0.0576 (inactive).
For GCACCUUCCGCGUCAUGUUTT against BTBD2, the median seed-adjusted z-score was 0.0303 (inactive).
For GCAUCUCUUCUAUGCCGAATT against MATN2, the median seed-adjusted z-score was 0.275 (inactive).
In the case of GUCGAGUUGUAUCGCAUUATT against COX4I1, the median seed-adjusted z-score is reported as -0.39 (inactive).
With GACCCUCGAUUACUAUUCATT against OMA1 the median seed-adjusted z-score was 0 (inactive).
With UCUUCGAGCAAGAAACUAATT against CD9 the median seed-adjusted z-score was -1.02 (active).
In the case of CUAUGUGAUUGAUCAAGGATT against PRKAR1A, the median seed-adjusted z-score is reported as 0.428 (inactive).
For GGUUUGUGAAAGCAUAUAATT against FMNL2, the median seed-adjusted z-score was 0.293 (inactive).
For GUUUAUUUCGUACACUAAATT against KTI12, the median seed-adjusted z-score was 0.0814 (inactive).
In the case of GCAGGAGACUCAAAGAUUUTT against DDO, the median seed-adjusted z-score is reported as -0.202 (inactive).
In the case of CAGCCGCUCUCGUCAAUGUTT against GGTLC2, the median seed-adjusted z-score is reported as -0.288 (inactive).
In the case of GAUUUUAUCUCAGUACAUUTT against UCK2, the median seed-adjusted z-score is reported as -1.51 (active).
In the case of GAAGAACCCUGGUCUUUCATT against CARD14, the median seed-adjusted z-score is reported as -0.104 (inactive).
With GAAGGUUGAUUAUCGUAAATT against BCMO1 the median seed-adjusted z-score was 0.53 (inactive).
With GGAAAGCUCUUCGUCUGGATT against IFIT5 the median seed-adjusted z-score was 0 (inactive).
For CAAUCAUGUCGAGAAAUAATT against TGIF2LX, the median seed-adjusted z-score was -0.568 (inactive).
With CCAACGACCUGGUUAUGAATT against FBP1 the median seed-adjusted z-score was -0.221 (inactive).
In the case of CAAUGAAGACUGAUGUAUUTT against SLC9A2, the median seed-adjusted z-score is reported as -1.02 (active).
For UCUUCUCCCUGAUAAAGUATT against SLC6A13, the median seed-adjusted z-score was 0.267 (inactive).
For GCAAGUCCACGUUCCUCAATT against GNA12, the median seed-adjusted z-score was 0.598 (inactive).
For GCUCUAACCUCACUAAUCATT against ZNF256, the median seed-adjusted z-score was 0.00739 (inactive).
For AGAGACCCAUGGGAACAAATT against SIGMAR1, the median seed-adjusted z-score was -1.4 (active).
With GGAACUACCAGAUCGGGAATT against MYO9B the median seed-adjusted z-score was -0.0287 (inactive).
For GAGCGAGUCUACAAGUGUATT against REST, the median seed-adjusted z-score was 0.416 (inactive).
In the case of GAAUAAAAACGACCUCUUUTT against LZTR1, the median seed-adjusted z-score is reported as 0.293 (inactive).
With CCAUCUCCAGUUGUAUUUUTT against CHKA the median seed-adjusted z-score was -0.558 (inactive).
With GCUCAUCCACUAUAACCAUTT against CA10 the median seed-adjusted z-score was 0.255 (inactive).
For CUGUUUACAUGACCUAUUUTT against MAFG, the median seed-adjusted z-score was 0 (inactive).
With GAGUGGGAAUGGUCAGGCUTT against ADORA2B the median seed-adjusted z-score was -0.471 (inactive).
With CAAACGUGGACUGUCCAAATT against CA4 the median seed-adjusted z-score was 0.0549 (inactive).
For CAAGGUCAUUAAUAAGGAUTT against CST5, the median seed-adjusted z-score was 0.466 (inactive).
For GCCCAUUUCAUCAACCUGATT against PRDM15, the median seed-adjusted z-score was 0.258 (inactive).
For GCUCAACUCUUAUUAGUCATT against ZNF485, the median seed-adjusted z-score was 0.445 (inactive).
In the case of GGGAACUUCUUGGAACUUUTT against KLK12, the median seed-adjusted z-score is reported as 0.243 (inactive).
For GAUCCUGAGUUAGAGAAGATT against METTL3, the median seed-adjusted z-score was 0.261 (inactive).
In the case of CGACUAUGCUUUAGAUUAUTT against MAS1, the median seed-adjusted z-score is reported as -0.0551 (inactive).
With GGCUUUGUCAGUUCCCAGATT against SPRR2B the median seed-adjusted z-score was 0.388 (inactive).
With GGCAAAAACUGUGAAUUAUTT against F10 the median seed-adjusted z-score was -0.0033 (inactive).
For CACUGUUUCUUCACCGGCATT against ZDHHC22, the median seed-adjusted z-score was 0.00446 (inactive).
With GCAGAUCCAUCAACUACGATT against UBR4 the median seed-adjusted z-score was 0.602 (inactive).
For CCAAGACUCCAACCAUUUUTT against IKZF4, the median seed-adjusted z-score was -0.426 (inactive).
With GGGCCUUUCUUGGACUGAUTT against PHF7 the median seed-adjusted z-score was 0.425 (inactive).
With GAUCACGUUUGACAACAAATT against MCOLN1 the median seed-adjusted z-score was -0.522 (inactive).
With CAUCAUUUCAGACAAGUUUTT against DDO the median seed-adjusted z-score was -0.202 (inactive).
With CAAGGACAAAUUUCCCGUUTT against HOXD8 the median seed-adjusted z-score was -0.883 (inactive).
For AGUCCUCUAUCAACCUCUUTT against RXFP3, the median seed-adjusted z-score was -0.0651 (inactive).
For ACAUCGUAGUGGGACGAAUTT against EXOSC2, the median seed-adjusted z-score was -0.0798 (inactive).
With CAUGGAAGAUCUGACCAUATT against MEOX2 the median seed-adjusted z-score was 1.36 (active).
In the case of GCAGCAUCAAUGUCUGGAATT against SLC6A8, the median seed-adjusted z-score is reported as -0.0673 (inactive).
In the case of GGAUCGAGGAAAUAACAAUTT against DDX42, the median seed-adjusted z-score is reported as -2.13 (active).
With GCUUGCACUUAAUCUCACATT against LAMB2 the median seed-adjusted z-score was 1.12 (active).
For CACCAGCUAUGAACGAGAATT against THOC2, the median seed-adjusted z-score was -1.22 (active).
In the case of GGUAAACGCAAAGCACUGATT against MAP2K4, the median seed-adjusted z-score is reported as -0.366 (inactive).
In the case of GACGAUGAAUGAAAAGGCATT against NRBP1, the median seed-adjusted z-score is reported as -1.13 (active).
For GGAGAUACCUGGUCUCUUUTT against ADAM21, the median seed-adjusted z-score was 0 (inactive).
With GGACGACCGUGUAUAGUUUTT against RFESD the median seed-adjusted z-score was -0.503 (inactive).
With GGUUUGAAAUUCUAACAAATT against TXNDC6 the median seed-adjusted z-score was 0.156 (inactive).
For CAUUCACCACAAUAGCUAUTT against GPR1, the median seed-adjusted z-score was 0.0609 (inactive).
For ACCUAGAAGUGAACUGUGATT against GP1BA, the median seed-adjusted z-score was 0.0803 (inactive).
For AGCUCAACCAUAACGUGAATT against DIRAS2, the median seed-adjusted z-score was -1.25 (active).
For UAAAAUCUAGGGAUCCAAUTT against POLR2K, the median seed-adjusted z-score was -3.72 (active).
With GGACUGCACUACUCCAUGATT against ADAMTS2 the median seed-adjusted z-score was -0.338 (inactive).
With CGGUACUACCCAAACGUCATT against APOBEC3D the median seed-adjusted z-score was -0.0215 (inactive).
With GCUCGUAAGUUGGUGAUCATT against TPM3 the median seed-adjusted z-score was 0.111 (inactive).
With GGCUAGUGAUCGACCGUAATT against FADS1 the median seed-adjusted z-score was -0.905 (inactive).
For GAUCAUGCGUAACUACAGUTT against JUP, the median seed-adjusted z-score was 0.15 (inactive).
In the case of GGAGUUACGAUAGCCGGAATT against DIAPH1, the median seed-adjusted z-score is reported as 0.145 (inactive).
For AGAUGGAAGCGAAAACUGATT against NFATC1, the median seed-adjusted z-score was 0.00712 (inactive).
In the case of GGUCAUUGCCCGAACAAUATT against BNC1, the median seed-adjusted z-score is reported as -0.631 (inactive).
For GAUGAUCGCUUCAACCUGATT against DDX6, the median seed-adjusted z-score was 1.12 (active).
With GAUACGCCCUUAUAAUGCATT against ZBTB11 the median seed-adjusted z-score was -0.105 (inactive).
With GCAAGAUGAUUUUAUCUCUTT against CDA the median seed-adjusted z-score was 0.471 (inactive).
With GGAAAUUACGGCUACAGAATT against AP1S3 the median seed-adjusted z-score was 0.153 (inactive).
With CAUCUUCAGUCUGUACAAATT against KIR2DL5B the median seed-adjusted z-score was 1.72 (active).
In the case of GCAUGUUAAUGGGUUUAAUTT against GNAS, the median seed-adjusted z-score is reported as -0.531 (inactive).
For GCUCGGACUUCAACAACUATT against PPAP2C, the median seed-adjusted z-score was -1.12 (active).
In the case of GCAGAUGUAUAAGAAGGCATT against RRM2, the median seed-adjusted z-score is reported as -3.84 (active).
In the case of GCUCUAUGUCUACAUCAAUTT against DAXX, the median seed-adjusted z-score is reported as 0.349 (inactive).
For GACAGGUACUUCUAAGUCATT against AHSA1, the median seed-adjusted z-score was 0.489 (inactive).
